Our source for the AC50 and activity, negative = inhibition values is PubChem BioAssay AID1851 (National Center for Advancing Translational Sciences (NCATS), 2009).

About 5,100 (32%) of roughly 16,000 compounds were called active. Roughly 25% stayed inconclusive and do not appear here. Calls follow the shape of the dose curve; as a rule, active = well fitted curve in the direction sought with a large enough effect; inconclusive = small, poorly fitted or top-dose-only effect, or effect the other way; inactive = no such curve, though single readings can be large or run the other way. This is one part of the list.

What is called AC50 is the concentration at which the activity in the assay is half-maximal.
% is scaled to controls: 0 for no effect and ±100 for the full control effect.

The target of this test is Cytochrome P450 3A4 (Homo sapiens) (UniProt P08684). Description: Cytochrome panel assay with activity outcomes. As to conditions: recombinant CYP, pro-luciferin dealkylation, luminescence, p450-cyp3a4; series mostly up to 57.1 µM.
Sequence of Cytochrome P450 3A4 (Homo sapiens) (P08684 whole entry, looked up): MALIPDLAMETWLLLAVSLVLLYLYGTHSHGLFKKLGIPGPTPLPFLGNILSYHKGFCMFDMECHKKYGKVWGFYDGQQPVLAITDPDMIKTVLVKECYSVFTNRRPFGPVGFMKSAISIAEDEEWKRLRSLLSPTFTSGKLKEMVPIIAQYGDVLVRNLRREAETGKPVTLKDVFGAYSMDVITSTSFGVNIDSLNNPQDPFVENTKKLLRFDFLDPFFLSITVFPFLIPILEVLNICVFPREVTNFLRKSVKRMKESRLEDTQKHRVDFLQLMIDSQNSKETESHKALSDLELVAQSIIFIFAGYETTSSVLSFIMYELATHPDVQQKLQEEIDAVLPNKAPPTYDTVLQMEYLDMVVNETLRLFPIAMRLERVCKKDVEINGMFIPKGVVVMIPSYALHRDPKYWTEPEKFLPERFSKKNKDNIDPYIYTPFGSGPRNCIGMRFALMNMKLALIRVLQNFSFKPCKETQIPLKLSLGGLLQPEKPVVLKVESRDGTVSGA
For `Cc1cc(=O)oc(C)c1C(=O)NCCCN1CCN(c2ccc(F)cc2)CC1`, the AC50 result is “inactive”. Consider `C[N+]1(CCCC[N+]2(C)CCCCCCC2)CCCCCCC1`, for which the activity, negative = inhibition is 6.39% [at 11.4 µM] (inactive). On to `CCOc1cc(/C=C2\N=C(C)OC2=O)cc(Br)c1OCC(=O)OC`, for which the AC50 was 10 µM (active).

On to `O=[N+]([O-])c1ccc(C2=Nn3c(nnc3-c3ccc(Cl)cc3)SC2)o1`, for which the activity, negative = inhibition is -12.1% [at 11.4 µM] (inactive). For the compound `CC1(C)CC(=O)C(CCCN2C(=O)c3ccccc3C2=O)C(=O)C1`, the AC50 result is “inactive”.

As to `COC(=O)C/C=C\[C@@H](C)[C@@H](/C=N\O[C@@H](C)CN1CCCCc2nc(C)c(C)cc21)NS(=O)(=O)c1ccc(C)cc1`, the AC50 is 3.98 µM (active). Still for that read-out and setting: for `O=C(CSc1nnc(COc2ccccc2)n1-c1ccccc1)c1ccccc1` the value was 14.1 µM (active); for `Cn1cccc1C(=O)N1CCC2(CCCN(c3ncccn3)C2)CC1`, “inactive”; for `COCC(=O)N1CCC2(CC1)CCN(c1cccc(-c3ccccc3)c1)CC2`, “inactive”. Same read-out and setting: to `N#C/C(=C\c1ccc(O)c(O)c1)C(=O)NCCCc1ccccc1` belongs 2.51 µM (active); to `CC(C)N=C(N)/N=C(\N)Nc1ccc(Cl)cc1`, “inactive”. Turning to `O=C(c1cn(-c2ccccc2)nc1-c1cccs1)N1CCOCC1`, the AC50 was 15.8 µM (active). Take `C=CCSc1nnc(-c2cc3c(C(F)(F)F)nn(C)c3s2)n1C`: the AC50 was 8.91 µM (active). With `COc1ccccc1C(=O)NCCn1cc(SCC(=O)Nc2nnc(C)s2)c2ccccc21`, the half-maximal activity concentration (AC50) is 6.31 µM (active). In the case of `O=S1(=O)C=C(SCc2cccc(Cl)c2)Nc2ccccc21`, the AC50 is 2 µM (active). Turning to `CCOC(=O)CSc1cc(C(F)(F)F)nc(-c2ccccn2)n1`, the AC50 entry was “inactive”.

For `Cc1noc(C)c1C(=O)N1CCC[C@@]2(CCN(Cc3ccccc3)C2)C1`, the AC50 was 12.6 µM (active). `CN1CC(c2ccccn2)C2(SC(=S)N(Cc3ccccc3)C2=O)C12C(=O)Nc1ccccc12` (stereo unspecified): the concentration at half-maximal activity (AC50) is 4.47 µM (active).

`O=C(NCc1cccnc1)C1COc2ccccc2O1` (stereo unspecified): the AC50 is 5.01 µM (active). `C#CCSc1nncn1C(=O)/C=C/c1ccccc1`: the activity, negative = inhibition was -0.406% [at 2.29 µM] (inactive).

For the compound `O=C(Nc1cccc2[nH]ncc12)c1ccc(F)cc1`, the half-maximal activity concentration (AC50) is 15.8 µM (active). In the case of `COc1ccc(NC(=O)NCCCN2CCCCC2C)cc1` (stereo unspecified), the AC50 entry is “inactive”.

Regarding `COc1cccc(N2CCN(C(=S)Nc3cccc(C)c3)CC2)c1`, the AC50 is 3.55 µM (active). With `O=c1[nH][nH]c(=S)c(=O)[nH]1`, the activity, negative = inhibition is -14.1% [at 11.4 µM] (inactive). On to `C=CCN=C1CC(C)(C)CC(=O)/C1=C(/O)CCC(=O)OC`, for which the AC50 entry was “inactive”. As to `COc1ccc2nc(/N=C\N(C)C)sc2c1`, the AC50 entry is “inactive”. Turning to `O=c1c(-c2ccc(F)cc2)nc2cnc(N3CCOCC3)nc2n1C1CC1`, the AC50 result was “inactive”. As to `COc1cc(OC)cc(C(=O)NC(=S)Nc2ccc(Cl)c(C(=O)O)c2)c1`, the AC50 result is “inactive”. On the same count and under the same terms, for `O=C(CN1CCN(S(=O)(=O)c2ccc(F)cc2)CC1)Nc1ccc(Cl)c(C(F)(F)F)c1` the value was 5.01 µM (active); for `c1ccc2cc(C3=NCCN3)ncc2c1`, “inactive”. In the case of `O=c1c([N+](=O)[O-])cc(C(F)(F)F)cn1Cc1c(Cl)cccc1Cl`, the AC50 is 14.1 µM (active). Turning to `CCCc1cc(=O)oc2cc(OCC(=O)N3CCc4ccccc43)ccc12`, the AC50 was 8.91 µM (active). With `CN(C1CCCCC1)S(=O)(=O)c1ccc(NC(=S)NC(=O)c2cccs2)cc1`, the AC50 is 3.98 µM (active). With `CC(C)NC(=O)N1CCC2(CC1)CCN(C(=O)c1cccn1C)CC2`, the AC50 entry is “inactive”. `COc1cc(CC(=O)O)ccc1O`: the AC50 result is “inactive”. With `CCOc1c2ccc(C(=O)NCCCCc3ccccc3)cc2nn1C`, the AC50 entry is “inactive”. On to `Clc1ccccc1NN(Cc1ccccn1)c1ccccc1Cl`, for which the activity, negative = inhibition was -2.68% [at 11.4 µM] (inactive).

For `CCOc1ccc(-n2c(SCC(=O)Nc3ccccc3C)n[nH]c2=O)cc1`, the AC50 was 12.6 µM (active). Consider `CCOC(=O)CCN1C(=O)[C@H]2[C@@H]3[C@H](O)C=CC(=O)[C@H]3CC[C@H]2C1=O`, for which the activity, negative = inhibition is -11.5% [at 11.4 µM] (inactive). Regarding `CC(C)(C)C(=O)NC(=C(Cl)Cl)P(=O)(O)O`, the AC50 entry was “inactive”.

Regarding `NC(=O)c1ccc(NC(=O)C2CCCO2)cc1` (stereo unspecified), the AC50 result is “inactive”. Consider `CC1=N/C(=C\c2ccc([N+](=O)[O-])cc2)C(=O)N1c1ccc(Cl)cc1`, for which the AC50 entry is “inactive”. In the case of `N#C/C(=C\c1ccc(N2CCCC2)c([N+](=O)[O-])c1)c1nc2ccccc2[nH]1`, the half-maximal activity concentration (AC50) is 1.58 µM (active). `NC(=NCc1ccccc1)NC(=O)c1nc(Cl)c(N)nc1N`: the AC50 result was “inactive”.

Regarding `Cc1nn2c(C)nc3sc4c(c3c2nc1=O)CC(C)(C)OC4`, the AC50 result was “inactive”. As to `COc1ccc(C(C(=O)NC2CCCCC2)N(C(=O)c2sc(C)nc2C)c2ccc(C(C)=O)cc2)cc1` (stereo unspecified), the AC50 is 25.1 µM (active).

Turning to `COC(=O)[C@@]1(Cc2ccccc2)[C@H]2c3cc(C(=O)N4CCCC4)n(Cc4cc(F)cc5c4OCOC5)c3C[C@H]2CN1C(=O)c1ccccc1`, the AC50 is 3.98 µM (active). In the case of `Cc1noc(C)c1-c1ccc2ncnc(N3CCOCC3)c2c1`, the AC50 is 31.6 µM (active). Still for that read-out and setting: to `CCOc1c(OC(C)=O)ccc(/C=C/c2ccc3cccc(OC(C)=O)c3n2)c1[N+](=O)[O-]` belongs 10 µM (active). Take `COc1ccc(-c2cc(-c3c(O)c(OC)c4occc4c3OC)[nH]n2)cc1OC`: the AC50 is 7.94 µM (active).

Regarding `COCCNc1ncnc2ccc(-c3ccoc3)cc12`, the AC50 entry is “inactive”. Turning to `COc1cccc(-c2noc(-c3cccnc3)n2)c1`, the AC50 is 5.01 µM (active).

Turning to `CCN1C(=O)C2(SC(NC(C)=O)=NN2C(C)=O)c2cc(C)ccc21` (stereo unspecified), the AC50 result is “inactive”.

For `CCC1NC(=S)N(C2CCCCC2)C1=O` (stereo unspecified), the AC50 result is “inactive”. `O=C(Nc1cccc(NC(=O)N2CCN(c3ccccc3)CC2)c1)N1CCN(c2ccccc2)CC1`: the AC50 is 6.31 µM (active). As to `Cc1ccc(SCN2CCCCC2)cc1` (tested in a mixture with another compound), the activity, negative = inhibition was -20% [at 11.4 µM] (inactive).

`CCCS(=O)(=O)N1CCCC(C(=O)N2CCOCC2)C1` (stereo unspecified): the AC50 result is “inactive”. As to `CCCn1nnc(NC(=O)c2ccc(-c3cccc(Cl)c3)o2)n1`, the concentration at half-maximal activity (AC50) is 28.2 µM (active). As to `CCOc1ncccc1C(=O)OCC(=O)Nc1cc(C)ccc1C`, the activity, negative = inhibition was 0.451% [at 2.29 µM] (inactive).

Turning to `Cc1ccccc1-n1nc2c(c1NC(=O)c1ccc(S(=O)(=O)N(C)C)cc1)CSC2`, the concentration at half-maximal activity (AC50) is 14.1 µM (active). Consider `Cc1ccc(C(=O)COC(=O)c2ccc3c(c2)C(=O)N(c2cccc4ncccc24)C3=O)cc1C`, for which the AC50 was 1.26 µM (active).
